# How the values were obtained:
# Experiment in all cases: DAPPL (digital affinity profiling via proximity ligation, sequencing); 10 mM Tris-HCl pH 7.5, 50 mM NaCl, 1 mM DTT, 4% glycerol, room temperature, 30 min; GST-TFs on glutathione beads, 16-mer random dsDNA library, 0.1% formaldehyde crosslink after washing; high values mean tight binding
# Conditions in all cases: protein: recombinant; tags: N-terminal GST; dsDNA, one strand shown
# FLI1 = target: T1, FLI1 (Homo sapiens, UniProt Q01543 1-452)
# T1 sequence: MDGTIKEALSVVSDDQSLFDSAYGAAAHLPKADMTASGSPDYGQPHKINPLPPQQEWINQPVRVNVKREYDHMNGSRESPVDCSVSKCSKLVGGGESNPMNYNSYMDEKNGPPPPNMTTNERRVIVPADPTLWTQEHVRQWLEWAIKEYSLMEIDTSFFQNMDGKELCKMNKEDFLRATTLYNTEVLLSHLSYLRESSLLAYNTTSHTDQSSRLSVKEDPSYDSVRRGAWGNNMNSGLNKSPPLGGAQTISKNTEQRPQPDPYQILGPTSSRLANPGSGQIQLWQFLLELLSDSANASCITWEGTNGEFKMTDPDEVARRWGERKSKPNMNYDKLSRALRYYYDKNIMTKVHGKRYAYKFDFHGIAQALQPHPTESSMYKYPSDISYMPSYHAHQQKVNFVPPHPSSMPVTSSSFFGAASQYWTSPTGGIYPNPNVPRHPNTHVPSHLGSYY
# Summary of the method: (§1)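 Binding signal is defined as a hexamer's read frequency for one factor over its frequency for the tag-only sample. To obtain reads, GST-fused human transcription factors were expressed in yeast, captured on glutathione beads, barcoded with DNA and pooled with that sample. Pools met 200 nmole of a 16-mer random double-stranded DNA library in Tris/NaCl/DTT/glycerol buffer for 30 min at room temperature before washing, 0.1% formaldehyde crosslinking, proximity ligation (BsaI/T4 ligase, 1 h, 37 °C), PCR and Illumina NextSeq500 sequencing.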
# GABPA = target: T2, GABPA (Homo sapiens, UniProt Q06546 1-454)
# T2 sequence: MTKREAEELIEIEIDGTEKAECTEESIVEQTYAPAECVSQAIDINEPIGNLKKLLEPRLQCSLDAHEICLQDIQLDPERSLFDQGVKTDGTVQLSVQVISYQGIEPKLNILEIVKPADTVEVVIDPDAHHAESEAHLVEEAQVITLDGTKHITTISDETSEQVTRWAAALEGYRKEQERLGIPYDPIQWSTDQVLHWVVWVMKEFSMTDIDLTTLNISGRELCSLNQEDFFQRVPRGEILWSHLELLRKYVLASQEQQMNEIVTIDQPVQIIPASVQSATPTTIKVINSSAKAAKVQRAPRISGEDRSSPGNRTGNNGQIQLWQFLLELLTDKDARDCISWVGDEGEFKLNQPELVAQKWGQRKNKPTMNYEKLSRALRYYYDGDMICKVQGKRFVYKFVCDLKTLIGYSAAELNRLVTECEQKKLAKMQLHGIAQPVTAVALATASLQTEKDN
# Summary of the method: as §1
# ERG = target: T3, ERG (Homo sapiens, UniProt P11308 1-479)
# T3 sequence: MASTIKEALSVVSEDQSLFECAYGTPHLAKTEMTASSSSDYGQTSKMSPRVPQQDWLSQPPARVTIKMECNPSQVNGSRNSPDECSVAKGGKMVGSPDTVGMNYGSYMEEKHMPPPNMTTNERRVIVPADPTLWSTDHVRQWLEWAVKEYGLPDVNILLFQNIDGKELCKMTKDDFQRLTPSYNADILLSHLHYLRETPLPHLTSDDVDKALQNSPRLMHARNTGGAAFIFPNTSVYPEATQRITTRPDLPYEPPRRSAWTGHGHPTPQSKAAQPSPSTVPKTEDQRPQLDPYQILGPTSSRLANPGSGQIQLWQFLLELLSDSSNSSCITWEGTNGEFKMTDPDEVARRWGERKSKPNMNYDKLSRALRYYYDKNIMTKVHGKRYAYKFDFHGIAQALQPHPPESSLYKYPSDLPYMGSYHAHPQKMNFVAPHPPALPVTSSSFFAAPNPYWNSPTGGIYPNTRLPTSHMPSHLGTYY
# Summary of the method: as §1
# ELF1 = ELF1 (Homo sapiens, UniProt P32519 1-619)
# ELF1, sequence (P32519 whole entry): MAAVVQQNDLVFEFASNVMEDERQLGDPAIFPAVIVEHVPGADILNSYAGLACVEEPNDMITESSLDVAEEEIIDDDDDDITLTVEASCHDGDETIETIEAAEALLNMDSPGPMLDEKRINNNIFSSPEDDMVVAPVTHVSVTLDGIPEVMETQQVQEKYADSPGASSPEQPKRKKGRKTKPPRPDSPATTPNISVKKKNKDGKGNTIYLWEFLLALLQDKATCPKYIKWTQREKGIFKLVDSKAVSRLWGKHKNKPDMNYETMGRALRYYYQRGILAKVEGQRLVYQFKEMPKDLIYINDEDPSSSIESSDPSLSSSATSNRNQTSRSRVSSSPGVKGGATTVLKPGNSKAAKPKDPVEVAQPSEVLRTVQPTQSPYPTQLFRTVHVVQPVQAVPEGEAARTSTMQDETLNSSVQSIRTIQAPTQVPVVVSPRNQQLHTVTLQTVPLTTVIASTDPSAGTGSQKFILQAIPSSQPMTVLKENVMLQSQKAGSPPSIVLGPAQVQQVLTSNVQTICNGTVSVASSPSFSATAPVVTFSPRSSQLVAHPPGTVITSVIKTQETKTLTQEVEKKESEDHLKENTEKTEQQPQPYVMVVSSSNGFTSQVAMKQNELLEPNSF
# Summary of the method: as §1
# EHF = target: T4, EHF (Homo sapiens, UniProt Q9NZC4 1-300)
# T4 sequence: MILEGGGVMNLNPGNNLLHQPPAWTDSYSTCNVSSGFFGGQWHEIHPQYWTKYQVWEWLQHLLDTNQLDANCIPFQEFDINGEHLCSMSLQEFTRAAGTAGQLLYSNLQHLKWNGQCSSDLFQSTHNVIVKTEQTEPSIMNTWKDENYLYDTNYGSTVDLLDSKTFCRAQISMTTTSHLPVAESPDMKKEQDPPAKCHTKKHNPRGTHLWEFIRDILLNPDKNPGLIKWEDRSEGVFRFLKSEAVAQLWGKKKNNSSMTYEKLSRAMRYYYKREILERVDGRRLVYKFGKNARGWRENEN
# Summary of the method: as §1
# SPI1 = SPI1 (Homo sapiens, UniProt P17947 1-270)
# Summary of the method: as §1
# SPIB = SPIB (Homo sapiens, UniProt Q01892 1-262)
# SPIB, sequence (Q01892 whole entry): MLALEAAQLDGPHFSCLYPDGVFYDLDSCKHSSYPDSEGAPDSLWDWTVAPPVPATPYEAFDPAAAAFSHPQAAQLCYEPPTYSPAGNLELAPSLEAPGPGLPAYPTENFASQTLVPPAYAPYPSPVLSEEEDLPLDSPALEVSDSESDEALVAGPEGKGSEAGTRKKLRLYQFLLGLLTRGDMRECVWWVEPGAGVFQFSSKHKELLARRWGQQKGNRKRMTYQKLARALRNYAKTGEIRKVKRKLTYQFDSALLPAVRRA
# Summary of the method: as §1
# ETV5 = ETV5 (Homo sapiens, UniProt P41161 1-510)
# ETV5, sequence (P41161 whole entry): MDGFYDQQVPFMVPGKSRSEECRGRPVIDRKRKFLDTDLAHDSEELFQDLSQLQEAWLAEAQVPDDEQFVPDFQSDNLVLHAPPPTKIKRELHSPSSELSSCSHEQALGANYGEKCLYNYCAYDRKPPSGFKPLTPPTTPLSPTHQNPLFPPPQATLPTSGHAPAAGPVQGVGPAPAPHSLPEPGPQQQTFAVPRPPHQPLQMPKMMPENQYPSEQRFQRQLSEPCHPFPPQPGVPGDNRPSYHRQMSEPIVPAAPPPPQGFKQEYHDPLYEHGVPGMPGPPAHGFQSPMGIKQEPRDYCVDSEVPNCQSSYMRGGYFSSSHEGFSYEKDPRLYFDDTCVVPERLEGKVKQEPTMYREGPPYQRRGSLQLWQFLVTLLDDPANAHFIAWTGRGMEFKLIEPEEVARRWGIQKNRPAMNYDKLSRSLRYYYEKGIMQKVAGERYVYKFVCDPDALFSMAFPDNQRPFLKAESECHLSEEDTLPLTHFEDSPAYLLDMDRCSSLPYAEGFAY
# Summary of the method: as §1
# SPIC = target: T5, SPIC (Homo sapiens, UniProt Q8N5J4 1-248)
# T5 sequence: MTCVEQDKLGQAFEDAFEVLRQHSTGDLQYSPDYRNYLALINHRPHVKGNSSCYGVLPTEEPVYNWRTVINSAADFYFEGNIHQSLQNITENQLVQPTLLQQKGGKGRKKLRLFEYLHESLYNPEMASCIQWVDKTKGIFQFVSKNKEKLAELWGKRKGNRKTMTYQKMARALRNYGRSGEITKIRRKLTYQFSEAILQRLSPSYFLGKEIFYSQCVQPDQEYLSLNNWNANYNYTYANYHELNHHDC
# Summary of the method: as §1
# ELF4 = ELF4 (Homo sapiens, UniProt Q99607 1-663)
# ELF4, sequence (Q99607 whole entry): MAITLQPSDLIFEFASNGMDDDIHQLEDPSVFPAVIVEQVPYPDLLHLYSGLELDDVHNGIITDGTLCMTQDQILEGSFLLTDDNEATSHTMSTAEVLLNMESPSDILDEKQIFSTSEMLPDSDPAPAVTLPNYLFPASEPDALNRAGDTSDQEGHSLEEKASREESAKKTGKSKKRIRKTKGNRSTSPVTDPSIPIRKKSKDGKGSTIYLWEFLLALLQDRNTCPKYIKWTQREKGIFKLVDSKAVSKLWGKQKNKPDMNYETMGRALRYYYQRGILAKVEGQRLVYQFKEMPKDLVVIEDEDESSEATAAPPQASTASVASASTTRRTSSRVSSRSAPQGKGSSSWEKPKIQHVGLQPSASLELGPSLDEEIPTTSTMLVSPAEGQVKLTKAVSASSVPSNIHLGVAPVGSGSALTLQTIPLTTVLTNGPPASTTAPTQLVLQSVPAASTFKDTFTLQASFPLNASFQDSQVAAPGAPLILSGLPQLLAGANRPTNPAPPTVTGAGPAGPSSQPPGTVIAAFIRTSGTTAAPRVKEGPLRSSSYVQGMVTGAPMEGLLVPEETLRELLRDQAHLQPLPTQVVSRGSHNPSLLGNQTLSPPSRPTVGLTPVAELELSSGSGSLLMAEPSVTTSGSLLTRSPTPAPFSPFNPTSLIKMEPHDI
# Summary of the method: as §1
# ETV1 = ETV1 (Homo sapiens, UniProt P50549 1-477)
# ETV1, sequence (P50549 whole entry): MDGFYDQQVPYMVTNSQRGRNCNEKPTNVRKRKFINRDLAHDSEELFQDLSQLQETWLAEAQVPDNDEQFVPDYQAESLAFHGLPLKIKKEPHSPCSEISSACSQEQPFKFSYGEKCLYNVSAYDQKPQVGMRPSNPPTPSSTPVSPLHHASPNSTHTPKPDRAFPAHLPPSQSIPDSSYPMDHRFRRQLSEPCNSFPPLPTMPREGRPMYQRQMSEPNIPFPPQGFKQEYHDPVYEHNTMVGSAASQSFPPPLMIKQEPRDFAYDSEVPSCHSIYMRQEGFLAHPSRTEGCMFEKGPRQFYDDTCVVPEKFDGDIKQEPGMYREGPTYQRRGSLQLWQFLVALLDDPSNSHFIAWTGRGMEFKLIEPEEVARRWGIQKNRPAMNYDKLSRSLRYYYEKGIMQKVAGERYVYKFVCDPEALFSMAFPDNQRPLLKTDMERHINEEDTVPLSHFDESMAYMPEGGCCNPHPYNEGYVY
# Summary of the method: as §1
# ERF = target: T6, ERF (Homo sapiens, UniProt P50548 1-548)
# T6 sequence: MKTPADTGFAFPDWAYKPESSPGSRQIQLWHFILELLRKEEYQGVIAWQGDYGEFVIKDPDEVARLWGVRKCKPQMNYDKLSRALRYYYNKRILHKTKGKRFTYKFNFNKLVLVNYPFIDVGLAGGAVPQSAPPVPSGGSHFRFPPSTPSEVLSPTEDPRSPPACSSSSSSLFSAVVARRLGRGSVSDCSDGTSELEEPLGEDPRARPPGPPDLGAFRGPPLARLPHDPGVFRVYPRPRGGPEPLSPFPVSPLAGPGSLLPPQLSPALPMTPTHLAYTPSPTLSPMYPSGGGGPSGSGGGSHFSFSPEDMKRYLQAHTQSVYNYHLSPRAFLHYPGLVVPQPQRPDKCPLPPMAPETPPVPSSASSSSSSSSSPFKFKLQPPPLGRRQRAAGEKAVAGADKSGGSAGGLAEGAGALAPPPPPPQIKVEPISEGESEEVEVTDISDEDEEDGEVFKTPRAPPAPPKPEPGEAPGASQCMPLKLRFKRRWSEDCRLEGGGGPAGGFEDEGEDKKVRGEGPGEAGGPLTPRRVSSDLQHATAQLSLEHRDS
# Summary of the method: as §1
# ETV3L = target: T7, ETV3L (Homo sapiens, UniProt Q6ZN32 1-361)
# T7 sequence: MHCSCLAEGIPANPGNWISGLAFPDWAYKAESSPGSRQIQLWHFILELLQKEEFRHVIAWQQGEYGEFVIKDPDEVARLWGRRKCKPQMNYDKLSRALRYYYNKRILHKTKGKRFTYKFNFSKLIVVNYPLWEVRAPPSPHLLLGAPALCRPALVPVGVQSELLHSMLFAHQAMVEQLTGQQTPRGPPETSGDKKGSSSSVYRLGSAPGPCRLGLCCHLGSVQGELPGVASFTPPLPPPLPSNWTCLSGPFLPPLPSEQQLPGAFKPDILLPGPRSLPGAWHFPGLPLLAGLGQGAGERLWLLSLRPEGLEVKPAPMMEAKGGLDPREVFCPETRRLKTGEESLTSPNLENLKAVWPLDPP
# Summary of the method: as §1
# ETS2 = target: T8, ETS2 (Homo sapiens, UniProt P15036 1-469)
# T8 sequence: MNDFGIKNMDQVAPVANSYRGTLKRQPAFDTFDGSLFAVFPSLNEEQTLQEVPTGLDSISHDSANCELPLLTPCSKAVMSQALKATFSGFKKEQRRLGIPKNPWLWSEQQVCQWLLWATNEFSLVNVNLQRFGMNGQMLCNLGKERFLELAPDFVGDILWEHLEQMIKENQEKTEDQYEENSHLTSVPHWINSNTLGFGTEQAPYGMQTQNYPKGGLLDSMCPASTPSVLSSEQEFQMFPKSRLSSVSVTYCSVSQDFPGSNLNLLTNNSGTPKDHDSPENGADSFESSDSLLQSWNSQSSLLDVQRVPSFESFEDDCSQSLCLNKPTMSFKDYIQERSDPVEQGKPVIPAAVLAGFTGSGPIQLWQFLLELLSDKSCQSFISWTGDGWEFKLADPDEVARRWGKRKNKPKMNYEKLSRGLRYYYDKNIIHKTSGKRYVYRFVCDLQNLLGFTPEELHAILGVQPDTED
# Summary of the method: as §1
# SPDEF = target: T9, SPDEF (Homo sapiens, UniProt O95238 1-335)
# T9 sequence: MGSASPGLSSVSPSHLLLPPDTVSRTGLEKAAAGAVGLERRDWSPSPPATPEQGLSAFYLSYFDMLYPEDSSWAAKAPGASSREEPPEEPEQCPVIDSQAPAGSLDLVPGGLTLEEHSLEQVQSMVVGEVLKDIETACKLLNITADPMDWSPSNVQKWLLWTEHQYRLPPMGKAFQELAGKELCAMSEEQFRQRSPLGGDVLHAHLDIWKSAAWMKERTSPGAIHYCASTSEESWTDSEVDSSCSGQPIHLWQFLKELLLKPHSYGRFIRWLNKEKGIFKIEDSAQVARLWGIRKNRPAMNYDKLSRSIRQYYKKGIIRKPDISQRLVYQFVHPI
# Summary of the method: as §1
sequence,measurement,setting,value
TGTGGT,binding signal,FLI1,"1.08 fold enrichment (6-mer frequency, TF over GST control)"
same,binding signal,GABPA,"1.09 fold enrichment (6-mer frequency, TF over GST control)"
same,binding signal,ERG,"1.07 fold enrichment (6-mer frequency, TF over GST control)"
same,binding signal,ELF1,"1.01 fold enrichment (6-mer frequency, TF over GST control)"
same,binding signal,EHF,"1.08 fold enrichment (6-mer frequency, TF over GST control)"
same,binding signal,SPI1,"1.05 fold enrichment (6-mer frequency, TF over GST control)"
same,binding signal,SPIB,"1.16 fold enrichment (6-mer frequency, TF over GST control)"
same,binding signal,ETV5,"1.04 fold enrichment (6-mer frequency, TF over GST control)"
same,binding signal,SPIC,"1.02 fold enrichment (6-mer frequency, TF over GST control)"
same,binding signal,ELF4,"1.04 fold enrichment (6-mer frequency, TF over GST control)"
same,binding signal,ETV1,"1.01 fold enrichment (6-mer frequency, TF over GST control)"
same,binding signal,ERF,"1.06 fold enrichment (6-mer frequency, TF over GST control)"
same,binding signal,ETV3L,"1.04 fold enrichment (6-mer frequency, TF over GST control)"
same,binding signal,ETS2,"1.05 fold enrichment (6-mer frequency, TF over GST control)"
same,binding signal,SPDEF,"1.07 fold enrichment (6-mer frequency, TF over GST control)"

# — paper PMC7862700, “An all-to-all approach to the identification of sequence-specific readers for epigenetic DNA modifications on cytosine”
